# Data: PMC5540273 (PLoS ONE, 2017)
# Where two headings read alike, the source gives them in different places.
# What was measured:
# [1] = tested on: RPS6KA4(Kin.Dom.1-N-terminal); settings: n = 1
# [2] = tested on: RPS6KA4(Kin.Dom.2-C-terminal); settings: n = 1
# [3] = tested on: RPS6KA5(Kin.Dom.1-N-terminal); settings: concentration: 1 μM, replicates: in singlicate; n = 1
# [4] = tested on: RPS6KA5(Kin.Dom.2-C-terminal); settings: concentration: 1 μM, replicates: in singlicate; n = 1
# [5] = tested on: T1, RSK1(Kin.Dom.1-N-terminal); settings: concentration: 1 μM, replicates: in singlicate; n = 1
# T1 construct: gene RPS6KA1
# [6] = tested on: T2, RSK1(Kin.Dom.2-C-terminal); settings: concentration: 1 μM, replicates: in singlicate; n = 1
# T2 construct: gene RPS6KA1
# [7] = tested on: T3, RSK2(Kin.Dom.1-N-terminal); settings: concentration: 1 μM, replicates: in singlicate; n = 1
# T3 construct: gene RPS6KA3
# [8] = tested on: T4, RSK2(Kin.Dom.2-C-terminal); settings: concentration: 1 μM, replicates: in singlicate; n = 1
# T4 construct: gene RPS6KA3
# [9] = tested on: T5, RSK3(Kin.Dom.1-N-terminal); settings: concentration: 1 μM, replicates: in singlicate; n = 1
# T5 construct: gene RPS6KA2
# [10] = tested on: T6, RSK3(Kin.Dom.2-C-terminal); settings: concentration: 1 μM, replicates: in singlicate; n = 1
# T6 construct: gene RPS6KA2
# [11] = tested on: T7, RSK4(Kin.Dom.1-N-terminal); settings: concentration: 1 μM, replicates: in singlicate; n = 1
# T7 construct: gene RPS6KA6
# [12] = tested on: T8, RSK4(Kin.Dom.2-C-terminal); settings: concentration: 1 μM, replicates: in singlicate; n = 1
# T8 construct: gene RPS6KA6
# S6K1 = settings: concentration: 1 μM, replicates: in singlicate; n = 1
# SBK1 = settings: concentration: 1 μM, replicates: in singlicate; n = 1
# SGK2 = settings: concentration: 1 μM, replicates: in singlicate; n = 1
# SGK3 = settings: concentration: 1 μM, replicates: in singlicate; n = 1
# SGK = settings: concentration: 1 μM, replicates: in singlicate; n = 1
# SIK2 = settings: concentration: 1 μM, replicates: in singlicate; n = 1
# SIK = settings: concentration: 1 μM, replicates: in singlicate; n = 1
# SLK = settings: concentration: 1 μM, replicates: in singlicate; n = 1
# [13] = concentration: 1 μM, replicates: in singlicate
# 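Further: KINOMEscan kinase panel screen.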
compound,measurement,setting,value
COc1cccc(C(=O)Nc2cccc(Oc3ccc4nc(NC(=O)C5CC5)cn4n3)c2)c1,%Inh,[1]; [13],40%
same,%Inh,[2]; [13],10%
same,%Inh,[3],0%
same,%Inh,[4],19%
same,%Inh,[5],0%
same,%Inh,[6],12%
same,%Inh,[7],9%
same,%Inh,[8],0%
same,%Inh,[9],5%
same,%Inh,[10],1%
same,%Inh,[11],0%
same,%Inh,[12],0%
same,%Inh,S6K1,0%
same,%Inh,SBK1,0%
same,%Inh,SGK2,0%
same,%Inh,SGK3,23%
same,%Inh,SGK,0%
same,%Inh,SIK2,27%
same,%Inh,SIK,63%
same,%Inh,SLK,49%
CC(C)(C)c1ccc2nccc(Nc3cccc(O)c3)c2c1 [GW856795],%Inh,[1]; [13],0%
same,%Inh,[2]; [13],0%
same,%Inh,[3],0%
same,%Inh,[4],0%
same,%Inh,[5],0%
same,%Inh,[6],0%
same,%Inh,[7],0%
same,%Inh,[8],49%
same,%Inh,[9],19%
same,%Inh,[10],30%
same,%Inh,[11],0%
same,%Inh,[12],27%
same,%Inh,S6K1,9%
same,%Inh,SBK1,0%
same,%Inh,SGK2,1%
same,%Inh,SGK3,0%
same,%Inh,SGK,15%
same,%Inh,SIK2,0%
same,%Inh,SIK,0%
same,%Inh,SLK,55%
O=C(Nc1cccc(Oc2ccc3nc(NC(=O)C4CC4)cn3n2)c1)c1ccccc1C(F)(F)F,%Inh,[1]; [13],35%
same,%Inh,[2]; [13],0%
same,%Inh,[3],0%
same,%Inh,[4],17%
same,%Inh,[5],6%
same,%Inh,[6],0%
same,%Inh,[7],0%
same,%Inh,[8],55%
same,%Inh,[9],6%
same,%Inh,[10],0%
same,%Inh,[11],0%
same,%Inh,[12],0%
same,%Inh,S6K1,0%
same,%Inh,SBK1,0%
same,%Inh,SGK2,7%
same,%Inh,SGK3,0%
same,%Inh,SGK,0%
same,%Inh,SIK2,28%
same,%Inh,SIK,1%
same,%Inh,SLK,32%
Cn1cc(-c2[nH]c3cc(NC(=O)[C@H](N)C4CCCCC4)cc4c3c2C=NNC4=O)cn1,%Inh,[1]; [13],96.8%
same,%Inh,[2]; [13],96.2%
same,%Inh,[3],34%
same,%Inh,[4],59%
same,%Inh,[5],60%
same,%Inh,[6],72%
same,%Inh,[7],85%
same,%Inh,[8],0%
same,%Inh,[9],65%
same,%Inh,[10],5%
same,%Inh,[11],86%
same,%Inh,[12],35%
same,%Inh,S6K1,76%
same,%Inh,SBK1,96.2%
same,%Inh,SGK2,83%
same,%Inh,SGK3,99.1%
same,%Inh,SGK,95.7%
same,%Inh,SIK2,95.2%
same,%Inh,SIK,90.8%
same,%Inh,SLK,14%
COc1cccc(-c2ccc3c(NC(=O)C4CC4)n[nH]c3n2)c1 [SB-710903],%Inh,[1]; [13],2%
same,%Inh,[2]; [13],0%
same,%Inh,[3],20%
same,%Inh,[4],12%
same,%Inh,[5],20%
same,%Inh,[6],0%
same,%Inh,[7],0%
same,%Inh,[8],22%
same,%Inh,[9],6%
same,%Inh,[10],1%
same,%Inh,[11],5%
same,%Inh,[12],21%
same,%Inh,S6K1,8%
same,%Inh,SBK1,0%
same,%Inh,SGK2,5%
same,%Inh,SGK3,2%
same,%Inh,SGK,19%
same,%Inh,SIK2,0%
same,%Inh,SIK,0%
same,%Inh,SLK,30%
CN(c1ccc(NC(=O)Nc2cc(C(F)(F)F)ccc2F)cc1)c1ccnc(Nc2ccc(S(N)(=O)=O)cc2)n1 [GW809893],%Inh,[1]; [13],26%
same,%Inh,[2]; [13],1%
same,%Inh,[3],14%
same,%Inh,[4],4%
same,%Inh,[5],100%
same,%Inh,[6],0%
same,%Inh,[7],8%
same,%Inh,[8],28%
same,%Inh,[9],35%
same,%Inh,[10],0%
same,%Inh,[11],5%
same,%Inh,[12],0%
same,%Inh,S6K1,40%
same,%Inh,SBK1,0%
same,%Inh,SGK2,0%
same,%Inh,SGK3,22%
same,%Inh,SGK,1%
same,%Inh,SIK2,1%
same,%Inh,SIK,22%
same,%Inh,SLK,96.3%
CCn1c(-c2nonc2N)nc2c(C#CC(C)(C)O)ncc(OCCCCN)c21.O=C(O)C(F)(F)F.O=C(O)C(F)(F)F [GSK507274],%Inh,[1]; 1 µM,10%
same,%Inh,[2]; 1 µM,99%
same,%Inh,[3],37%
same,%Inh,[4],74%
same,%Inh,[5],18%
same,%Inh,[6],0%
same,%Inh,[7],19%
same,%Inh,[8],0%
same,%Inh,[9],11%
same,%Inh,[10],6%
same,%Inh,[11],2%
same,%Inh,[12],7%
same,%Inh,S6K1,1%
same,%Inh,SBK1,44%
same,%Inh,SGK2,12%
same,%Inh,SGK3,2%
same,%Inh,SGK,0%
same,%Inh,SIK2,5%
same,%Inh,SIK,2%
same,%Inh,SLK,1%
O=C(Nc1cccc(-c2nn3ccccc3c2-c2ccnc(Nc3cccc(F)c3)n2)c1)c1c(F)ccc(F)c1Cl [GSK357952],%Inh,[1]; [13],15%
same,%Inh,[2]; [13],0%
same,%Inh,[3],28%
same,%Inh,[4],20%
same,%Inh,[5],63%
same,%Inh,[6],14%
same,%Inh,[7],18%
same,%Inh,[8],8%
same,%Inh,[9],24%
same,%Inh,[10],0%
same,%Inh,[11],4%
same,%Inh,[12],0%
same,%Inh,S6K1,2%
same,%Inh,SBK1,12%
same,%Inh,SGK2,0%
same,%Inh,SGK3,2%
same,%Inh,SGK,10%
same,%Inh,SIK2,16%
same,%Inh,SIK,34%
same,%Inh,SLK,91.2%
Nc1ncnc2c1nc(-c1ccccc1)n2-c1ccccc1 [SKF-97293],%Inh,[1]; [13],9%
same,%Inh,[2]; [13],10%
same,%Inh,[3],16%
same,%Inh,[4],11%
same,%Inh,[5],19%
same,%Inh,[6],0%
same,%Inh,[7],40%
same,%Inh,[8],27%
same,%Inh,[9],18%
same,%Inh,[10],0%
same,%Inh,[11],36%
same,%Inh,[12],0%
same,%Inh,S6K1,29%
same,%Inh,SBK1,53%
same,%Inh,SGK2,0%
same,%Inh,SGK3,16%
same,%Inh,SGK,23%
same,%Inh,SIK2,0%
same,%Inh,SIK,8%
same,%Inh,SLK,0%
FC(F)(F)c1ccc(/C=C/c2cncnc2Nc2ccc3[nH]c(Cc4ccccc4)nc3c2)cc1 [GW709199],%Inh,[1]; [13],25%
same,%Inh,[2]; [13],0%
same,%Inh,[3],0%
same,%Inh,[4],6%
same,%Inh,[5],3%
same,%Inh,[6],0%
same,%Inh,[7],11%
same,%Inh,[8],48%
same,%Inh,[9],13%
same,%Inh,[10],0%
same,%Inh,[11],0%
same,%Inh,[12],0%
same,%Inh,S6K1,0%
same,%Inh,SBK1,0%
same,%Inh,SGK2,0%
same,%Inh,SGK3,0%
same,%Inh,SGK,0%
same,%Inh,SIK2,4%
same,%Inh,SIK,20%
same,%Inh,SLK,5%
